Measured values from PubChem BioAssay (NCATS).
Where “and” joins values, the source holds several entries; their conditions need not be identical. Equal values may be shown once. Records with an inconclusive call do not appear. Calls of active or inactive are those of the source. Unless noted, calls follow the shape of the dose curve; as a rule, active = well fitted curve in the direction sought with a large enough effect; inconclusive = small, poorly fitted or top-dose-only effect, or another doubt; inactive = no such curve, though single readings can be large; an effect the other way counts as inactive or inconclusive.

Key:
[1] = target: Cytochrome P450 3A4 (Homo sapiens) (UniProt P08684); assay: qHTS Assay for Inhibitors and Substrates of Cytochrome P450 3A4 (AID 884); also: nearly all actives have a fitted effect of over 50% in size; also: potency is read from the fitted curve at half-maximal effect
Procedure, shortened: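 20 nM human CYP3A4 with 25 uM Luciferin-PPXE (at KM) in 200 mM KPO4, preincubated 10 min with compound; NADPH regeneration started a 60 min RT reaction. Luciferin detected by luminescence, normalized to 57 uM ketoconazole as full inhibition.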

[2] = Confirmation and Secondary Assay for Modulators of Hemoglobin Beta Chain Splicing at IVS2 654 locus (AID 910);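 also: HeLa cells stably carrying EGFP split by mutant beta-globin IVS2-654 intron; % of control where 0% means no effect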
Procedure, shortened: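 HeLa cells stably expressing EGFP interrupted by β-globin IVS2-654 intron, seeded overnight in Opti-MEM/2% FCS, then treated 2 days at 37 °C. Restored splicing read as total peak GFP intensity per well by laser scanning cytometry (488 nm excitation, 500–520 nm emission); 500 nM antisense PNA as control.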

[3] = Confirmation and Secondary Assay for Modulators of Hemoglobin Beta Chain Splicing at IVS2 705 locus (AID 930);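 also: HeLa cells stably expressing the EGFP-705 splicing reporter; GFP fluorescence per well restored by corrected splicing of the IVS2-705 intron in EGFP; % of control where 0% means no effect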
Procedure, shortened: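 Assay measures total GFP intensity per well in HeLa EGFP-705 cells after 2 days with compound; mis-splicing normally truncates EGFP, so fluorescence indicates corrected splicing.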

[4] = qHTS Assay for Lipid Storage Modulators (AID 1519; calls by dose curve); details: Drosophila S3 cells, BODIPY lipid droplet/cell ratio, laser cytometry, cells loaded with oleic acid; for activity change, negative = inhibition: at 57.5 µM (top of the series)
Procedure, shortened: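 Cells seeded at 5,000 per well were treated with compounds over a concentration series and loaded with oleic acid (400 uM, as added). Lipid droplet fluorescence (488 nm excitation, 500-530 nm channel) was read by laser-scanning cytometry and normalized to 20 uM Triacsin C.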

[5] = target: Estrogen receptor (Homo sapiens) (UniProt P03372); assay: qHTS assay for small molecule antagonists of estrogen receptor alpha signaling (AID 588513; active = well fitted curve in the direction sought with a large enough effect in the signal ratio, with a control signal flat, not every such curve was filed as active; the % refers to the signal ratio; also: % is scaled to controls: 0 for no effect and ±100 for the full control effect)
Procedure, shortened: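 ER-alpha-UAS-bla GripTite HEK 293 cells in medium with 2% charcoal/dextran-treated FBS were preincubated 4 h at 37 C, dosed with compound (1:2 titration), stimulated with 0.5nM 17-beta-estradiol for 18 h, then read by CCF4 beta-lactamase fluorescence.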

[6] = target: Estrogen receptor (Homo sapiens) (UniProt P03372); assay: qHTS assay for small molecule agonists of estrogen receptor alpha signaling (AID 588514; calls by dose curve;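 also: 0% = vehicle only and 100% = reference agonist; nearly all actives have a fitted effect of over 70% in size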)
Procedure, shortened: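 Reporter-gene assay. […] controls beta-lactamase in HEK 293 GripTite cells; after 18 hrs with compound, CCF4 substrate is added for 2 hrs and fluorescence is read.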

[7] = target: Peroxisome proliferator-activated receptor delta (Homo sapiens) (UniProt Q03181); assay: qHTS assay for small molecule agonists of peroxisome proliferator-activated receptor delta signaling (AID 588534; calls by dose curve;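 also: 0% = DMSO basal wells and 100% = positive control agonist at 10 µM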)
Procedure, shortened: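 Reporter cells were plated and held 5 hrs at 37 C before compounds were added. After 18 hrs at 37 C, CCF4 dye was loaded for 2 hrs at RT and fluorescence measured.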

[8] = qHTS assay for small molecule antagonists of peroxisome proliferator-activated receptor delta signaling (AID 588535; active = well fitted inhibition curve with a large enough effect in the signal ratio, with a control signal flat, not every such curve was filed as active; the % refers to the signal ratio;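 as to max response: cells co-treated with a PPAR-delta agonist as stimulator during compound exposure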); details: HEK293T PPARd-UAS-bla, beta-lactamase FRET ratio, 18 h; 460 nm channel
Procedure, shortened: (§1)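 Cells were seeded at 4000 per well in assay medium containing 2% charcoal/dextran FBS and held 5 hrs at 37 C. Compounds were then added for 18 hrs. CCF4 substrate was applied for 2 hrs at room temperature before fluorescence reading.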

[9] = target: Peroxisome proliferator-activated receptor delta (Homo sapiens) (UniProt Q03181); assay: as above
Procedure, shortened: as §1

[10] = target: Peroxisome proliferator-activated receptor gamma (Homo sapiens) (UniProt P37231); assay: qHTS assay for small molecule agonists of peroxisome proliferator-activated receptor gamma signaling (AID 588536; active = well fitted curve in the direction sought with a large enough effect in the signal ratio, with a control signal flat, not every such curve was filed as active; the % refers to the signal ratio;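 also: 0% = DMSO basal wells and 100% = rosiglitazone at 2 µM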)
Procedure, shortened: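 Test agents, titrated, stimulated HEK293 UAS-bla cells overnight (16 h, 37 C). Substrate CCF4 was then added for two hours at room temperature before fluorescence reading.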

[11] = target: Peroxisome proliferator-activated receptor gamma (Homo sapiens) (UniProt P37231); assay: qHTS assay for small molecule antagonists of peroxisome proliferator-activated receptor gamma signaling (AID 588537; active = well fitted inhibition curve with a large enough effect in the signal ratio, with a control signal flat, not every such curve was filed as active; the % refers to the signal ratio;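 also: reporter cells co-stimulated with 50 nM rosiglitazone agonist during compound treatment; % of control where 0% means no effect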)
Procedure, shortened: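 Step one: plate 3000 HEK293 UAS-bla cells per well in medium with 1% stripped serum and hold 6-6.5 h at 37 C. Step two: add compound and 50 nM agonist for 16 h. Step three: CCF4 loading, fluorescence read.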

[12] = target: Vitamin D3 receptor (Homo sapiens) (UniProt P11473); assay: qHTS assay for small molecule antagonists of vitamin D receptor signaling (AID 588541; calls by dose curve;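 also: receptor activated by calcitriol during compound treatment; % is scaled to controls: 0 for no effect and ±100 for the full control effect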)
Procedure, shortened: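 VDR-UAS-bla HEK293T cells in 2% charcoal-stripped FBS were stimulated with 1-alpha,25-dihydroxyvitamin D3 (3 nM final) plus compound for 16 h at 37 C. The beta-lactamase CCF4 readout was normalized to 50 nM agonist and DMSO, and Hill fits gave IC50.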

[13] = target: Vitamin D3 receptor (Homo sapiens) (UniProt P11473); assay: qHTS assay for small molecule agonists of vitamin D receptor signaling (AID 588543; calls by dose curve;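 also: 0% = DMSO basal and 100% = reference agonist control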)
Procedure, shortened: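 GeneBLAzer VDR-UAS-bla HEK293T cells in 2% charcoal-stripped FBS medium were dosed with compound titrations for 16 h at 37 °C; CCF4 β-lactamase readout (405 nm ex, 460/530 nm em). EC50 and efficacy from Hill fits, normalized to 50 nM calcitriol (100%) and DMSO (0%).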

[14] = qHTS assay for small molecule agonists of retinoid X receptor alpha signaling (AID 588544; calls by dose curve;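 as to activation: 0% = DMSO basal wells and 100% = reference agonist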); details: HEK293T RXRa-UAS-bla, beta-lactamase reporter, 18 h; 530 nm emission
[15] = target: Retinoic acid receptor RXR-alpha (Homo sapiens) (UniProt P19793); assay: as above
[16] = target: Thyroid hormone receptor beta (Homo sapiens) (UniProt P10828); assay: qHTS assay for small molecule agonists of thyroid hormone receptor beta signaling (AID 588545; calls by dose curve)
Procedure, shortened: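 In this cell-based screen, titrated compounds act on HEK 293 cells held in medium with 2% charcoal/dextran FBS, NEAA and pyruvate for 18 hrs at 37 C. Responses are expressed relative to T3 (10 nM) as 100% and basal DMSO as 0%.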

[17] = qHTS assay for small molecule antagonists of retinoid X receptor alpha signaling (AID 588546; active = well fitted inhibition curve with a large enough effect in the signal ratio, with a control signal flat, not every such curve was filed as active; the % refers to the signal ratio;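 also: cells stimulated with 9-cis-retinoic acid as agonist; % is scaled to controls: 0 for no effect and ±100 for the full control effect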); details: HEK293T RXRa-UAS-bla, beta-lactamase ratio, antagonist mode; measured here: W530 green channel, cytotoxicity proxy
Procedure, shortened: (§2)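 Beta-lactamase reporter inhibition, read as CCF4 fluorescence ratio (ex 405, em 460/530 nm) after 2 h at RT. HEK293T UAS-bla cells, 2500/well, were stimulated with 9-cis-RA at 500 or 100 nM final alongside test compound for 18 h at 37 C.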

[18] = target: Retinoic acid receptor RXR-alpha (Homo sapiens) (UniProt P19793); assay: as above; details: HEK293T RXRa-UAS-bla, beta-lactamase ratio, antagonist mode
Procedure, shortened: as §2

[19] = target: Thyroid hormone receptor beta (Homo sapiens) (UniProt P10828); assay: qHTS assay for small molecule antagonists of thyroid hormone receptor beta signaling (AID 588547; active = well fitted inhibition curve with a large enough effect in the signal ratio, with a control signal flat, not every such curve was filed as active; the % refers to the signal ratio;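 also: cells stimulated with 0.4 nM T3 agonist during compound exposure; % is scaled to controls: 0 for no effect and ±100 for the full control effect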); details: TR-UAS-bla HEK293, beta-lactamase ratio, antagonist mode, 18 h
Procedure, shortened: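 TR-UAS-bla GripTite HEK293 cells in 2% charcoal/dextran FBS medium; compounds 0.59 nM to 92 uM with T3 at 0.4nM final, 18 h at 37 C. Beta-lactamase read by CCF4 fluorescence (460/530 nm); Hill fits gave IC50 and efficacy.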

[20] = qHTS assay for small molecule agonists of the antioxidant response element (ARE) signaling pathway (AID 651741; active = well fitted activation curve with a large enough effect in the signal ratio; the % refers to the signal ratio; also: % of control where 0% means no effect)
Procedure, shortened: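 HepG2 ARE-bla cells plated at 2,000 cells/well and incubated 5 h at 37 C/5% CO2 received 23 nL compound in DMSO. After 16 h at 37 C, LiveBLAzer B/G FRET substrate was applied for 2 h at room temperature and fluorescence read.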

[21] = qHTS assay for environmental chemicals that activate the Aryl hydrocarbon Receptor (AhR) signaling pathway (AID 651777); details: 1A2-DRE human hepatoma cells, luciferase, 24 h; activation: stronger effect = higher value; also: % of control where 0% means no effect; nearly all actives have a fitted effect of over 15% in size
Procedure, shortened: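 Stable CYP1A2 promoter/DRE-luciferase human hepatoma line treated 24 hr; One-Glo luminescence, 30 min RT.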

[22] = target: Peroxisome proliferator-activated receptor alpha (Homo sapiens) (UniProt Q07869); assay: qHTS assay for small molecule agonists of the peroxisome proliferator-activated receptor alpha (PPARalpha) signaling pathway (AID 651778); details: PathHunter PPARalpha complementation, chemiluminescence, 6 h; stronger effect = higher value; also: % of control where 0% means no effect
Procedure, shortened: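 Enzyme-fragment complementation assay in which ligand-bound PPARalpha translocates and forms an active enzyme that generates chemiluminescence. Cells were plated overnight, exposed to compound for 6 hr at 37 C, and then given detection reagent for 60 min at room temperature.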

[23] = qHTS assay for small molecule agonists of the antioxidant response element (ARE) signaling pathway measured by Nrf2-dependant transcriptional activity (AID 720636; active = well fitted curve in the direction sought with a large enough effect in the repeat runs; an effect the other way counts as inactive or inconclusive;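 also: HepG2 cells with an ARE-driven luciferase reporter; % of control where 0% means no effect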)
Procedure, shortened: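 Reporter gene assay, HepG2 ARE-luc: 16 hr compound, 37 C, 5% CO2; read-out luciferase luminescence.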

[24] = qHTS assay for small molecule agonists of the antioxidant response element (ARE) signaling pathway measured by Nrf2-dependant transcriptional activity - cell viability counter screen (AID 720653; active = well fitted curve in the direction sought with a large enough effect in the repeat runs; an effect the other way counts as inactive or inconclusive; also: % is scaled to controls: 0 for no effect and ±100 for the full control effect); details: ARE-bla HepG2 viability, CellTiter-Glo ATP luminescence, 16 h; stronger effect = lower value
Procedure, shortened: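 ARE-bla HepG2 cells treated with compounds for 16 h at 37C; this counter screen measures viability as intracellular ATP by CellTiter-Glo luminescence after 30 min at room temperature.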

[25] = qHTS assay for cell viability of HEK293 cells (AID 743288); details: ATP luminescence (CellTiter-Glo), 18 h; max response: stronger effect = lower value; also: % is scaled to controls: 0 for no effect and ±100 for the full control effect; nearly all actives have a fitted effect of over 50% in size
Procedure, shortened: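 Parental HEK293 cells were seeded at 2,000 cells/well, rested at least 5 h at 37 C, then exposed to compounds in DMSO for 18 h at 37 C. Viability was read as ATP-dependent luciferase luminescence after 30 min at room temperature.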

[26] = qHTS assay for cell viability of the p53RE-bla HCT-116 cell line (AID 743292); also: % is scaled to controls: 0 for no effect and ±100 for the full control effect; nearly all actives have a fitted effect of over 55% in size
Procedure, shortened: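 Readout: CellTiter-Glo luminescence after 30 min RT. Treatment: compounds in DMSO, 16 h, 37 C. Cells: CellSensor p53RE-bla HCT-116, 4,000/well, preincubated 5 h.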

[27] = target: Nuclear receptor subfamily 1 group I member 2 (Rattus norvegicus) (UniProt Q9R1A7); assay: qHTS assay for small molecule activators of the rat pregnane X receptor (rPXR) signaling pathway (AID 651751; call rule not given here; also: 0% is about no effect); details: rPXR reporter cells, luciferase (One-Glo), 24 h
[28] = qHTS assay for small molecule activators of the human pregnane X receptor (PXR) signaling pathway (AID 720659; call rule not given here; also: 0% is about no effect)
[29] = target: Cytochrome P450 3A4 (Homo sapiens) (UniProt P08684); assay: qHTS Assay for Activators of Cytochrome P450 3A4 (AID 885); also: nearly all actives have a fitted effect of over 65% in size
Procedure, shortened: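 Steps: enzyme/substrate mix dispensed; compound added, 10 min RT; NADPH regeneration solution added, 60 min RT; luciferin detection buffer stops reaction; 20 min later luminescence measured.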

[30] = target: DNA dC->dU-editing enzyme APOBEC-3G (Homo sapiens) (UniProt Q9HC16); assay: qHTS for inhibitors of Vif-A3G interactions: Validation (AID 588379); also: 0% is about no effect
Procedure, shortened: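 HeLa cells stably expressing Vif and A3G-eYFP, 700 cells/well, incubated overnight at 37 deg C, then exposed to compound overnight at 37 deg C. Inhibition of Vif-mediated degradation read as increased yellow fluorescence (Ex 488/Em 500-530) by laser-scanning cytometry.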

[31] = target: Ubiquitin carboxyl-terminal hydrolase 1 (Homo sapiens) (UniProt O94782); assay: Inhibitors of USP1/UAF1: Pilot qHTS (AID 504865);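 also: rhodamine fluorescence freed from ubiquitin-rhodamine substrate followed over time; top concentration of the series differs between compounds; % is scaled to controls: 0 for no effect and ±100 for the full control effect; nearly all actives have a fitted effect of over 35% in size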
Procedure, shortened: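 USP1/UAF1 complex (1nM) preincubated with compound 15 min at room temperature, then Ub-Rho substrate (150nM final) added. Fluorescence read kinetically at 480/540 nm, 6 reads every 60 seconds. Buffer: 50mM HEPES pH 7.8, 0.5mM EDTA, 0.1 mg/ml BSA, 1mM TCEP, 0.01% Tween-20.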

[32] = measured here: cell count channel max response
[33] = measured here: lipid channel max response

Peroxisome proliferator-activated receptor delta (Homo sapiens), sequence (Q03181 whole entry, looked up): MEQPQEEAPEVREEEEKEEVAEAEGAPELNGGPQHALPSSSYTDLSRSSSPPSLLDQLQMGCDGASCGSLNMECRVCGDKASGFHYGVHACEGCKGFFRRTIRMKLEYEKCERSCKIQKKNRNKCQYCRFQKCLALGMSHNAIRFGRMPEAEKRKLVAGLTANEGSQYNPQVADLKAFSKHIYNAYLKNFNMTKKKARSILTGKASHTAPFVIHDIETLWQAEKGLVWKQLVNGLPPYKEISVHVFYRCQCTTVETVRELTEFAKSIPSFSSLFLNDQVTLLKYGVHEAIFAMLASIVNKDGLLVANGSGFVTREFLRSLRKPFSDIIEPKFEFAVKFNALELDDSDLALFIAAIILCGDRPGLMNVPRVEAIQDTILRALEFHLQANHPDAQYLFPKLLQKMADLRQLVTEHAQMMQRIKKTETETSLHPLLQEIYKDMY
Vitamin D3 receptor (Homo sapiens), sequence (P11473 whole entry, looked up): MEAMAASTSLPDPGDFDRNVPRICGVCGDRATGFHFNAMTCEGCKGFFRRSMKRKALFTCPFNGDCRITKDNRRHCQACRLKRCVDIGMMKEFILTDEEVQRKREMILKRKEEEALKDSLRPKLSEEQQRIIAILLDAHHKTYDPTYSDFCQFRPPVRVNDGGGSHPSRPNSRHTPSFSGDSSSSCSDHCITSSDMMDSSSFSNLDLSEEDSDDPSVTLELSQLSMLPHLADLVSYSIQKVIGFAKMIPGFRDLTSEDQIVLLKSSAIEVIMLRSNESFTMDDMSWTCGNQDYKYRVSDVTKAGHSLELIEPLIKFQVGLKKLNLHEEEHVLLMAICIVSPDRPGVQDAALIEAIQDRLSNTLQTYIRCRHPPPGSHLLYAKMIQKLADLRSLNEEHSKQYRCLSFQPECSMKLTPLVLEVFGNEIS
Cytochrome P450 3A4 (Homo sapiens), sequence (P08684 whole entry, looked up): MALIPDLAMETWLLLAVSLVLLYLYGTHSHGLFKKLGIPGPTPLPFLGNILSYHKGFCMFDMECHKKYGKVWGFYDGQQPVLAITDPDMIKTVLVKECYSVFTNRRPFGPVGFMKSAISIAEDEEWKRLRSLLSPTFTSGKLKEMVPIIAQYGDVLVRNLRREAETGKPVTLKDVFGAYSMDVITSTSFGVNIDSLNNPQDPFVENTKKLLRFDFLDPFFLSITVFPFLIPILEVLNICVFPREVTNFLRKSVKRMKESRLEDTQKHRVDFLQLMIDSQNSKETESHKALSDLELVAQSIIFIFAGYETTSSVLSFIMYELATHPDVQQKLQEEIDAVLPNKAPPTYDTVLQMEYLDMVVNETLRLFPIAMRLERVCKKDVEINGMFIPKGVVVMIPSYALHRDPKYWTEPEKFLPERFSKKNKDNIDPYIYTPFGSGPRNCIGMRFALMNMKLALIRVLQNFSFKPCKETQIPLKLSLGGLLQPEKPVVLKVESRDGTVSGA
Estrogen receptor (Homo sapiens), sequence (P03372 whole entry, looked up): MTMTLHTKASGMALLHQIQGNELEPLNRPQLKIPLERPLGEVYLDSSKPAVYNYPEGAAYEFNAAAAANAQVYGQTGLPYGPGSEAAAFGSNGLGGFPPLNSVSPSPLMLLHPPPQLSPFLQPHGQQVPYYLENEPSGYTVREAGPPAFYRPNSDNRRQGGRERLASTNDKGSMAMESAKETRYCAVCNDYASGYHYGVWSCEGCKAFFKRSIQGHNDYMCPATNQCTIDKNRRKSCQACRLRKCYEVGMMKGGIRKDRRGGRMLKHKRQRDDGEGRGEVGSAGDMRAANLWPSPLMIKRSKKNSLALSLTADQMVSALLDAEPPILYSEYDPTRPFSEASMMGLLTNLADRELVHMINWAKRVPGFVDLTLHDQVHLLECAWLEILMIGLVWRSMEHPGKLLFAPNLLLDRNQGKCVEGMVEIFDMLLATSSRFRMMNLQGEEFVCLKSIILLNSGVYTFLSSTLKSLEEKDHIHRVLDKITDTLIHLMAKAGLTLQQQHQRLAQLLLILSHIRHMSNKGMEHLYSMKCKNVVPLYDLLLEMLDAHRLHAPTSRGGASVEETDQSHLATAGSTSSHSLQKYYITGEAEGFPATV
Thyroid hormone receptor beta (Homo sapiens), sequence (P10828 whole entry, looked up): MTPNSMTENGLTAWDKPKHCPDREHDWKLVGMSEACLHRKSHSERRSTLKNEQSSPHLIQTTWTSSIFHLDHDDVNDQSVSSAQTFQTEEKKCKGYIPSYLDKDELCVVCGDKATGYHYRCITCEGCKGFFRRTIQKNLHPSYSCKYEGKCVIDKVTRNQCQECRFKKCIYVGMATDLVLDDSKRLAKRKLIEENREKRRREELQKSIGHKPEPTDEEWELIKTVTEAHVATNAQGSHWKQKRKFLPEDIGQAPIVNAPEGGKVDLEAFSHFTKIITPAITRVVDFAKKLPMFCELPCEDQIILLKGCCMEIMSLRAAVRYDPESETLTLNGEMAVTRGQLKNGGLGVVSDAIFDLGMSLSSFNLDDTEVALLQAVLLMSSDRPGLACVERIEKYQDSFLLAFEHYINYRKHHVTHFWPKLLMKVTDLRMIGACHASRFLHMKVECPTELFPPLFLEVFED
Peroxisome proliferator-activated receptor gamma (Homo sapiens), sequence (P37231 whole entry, looked up): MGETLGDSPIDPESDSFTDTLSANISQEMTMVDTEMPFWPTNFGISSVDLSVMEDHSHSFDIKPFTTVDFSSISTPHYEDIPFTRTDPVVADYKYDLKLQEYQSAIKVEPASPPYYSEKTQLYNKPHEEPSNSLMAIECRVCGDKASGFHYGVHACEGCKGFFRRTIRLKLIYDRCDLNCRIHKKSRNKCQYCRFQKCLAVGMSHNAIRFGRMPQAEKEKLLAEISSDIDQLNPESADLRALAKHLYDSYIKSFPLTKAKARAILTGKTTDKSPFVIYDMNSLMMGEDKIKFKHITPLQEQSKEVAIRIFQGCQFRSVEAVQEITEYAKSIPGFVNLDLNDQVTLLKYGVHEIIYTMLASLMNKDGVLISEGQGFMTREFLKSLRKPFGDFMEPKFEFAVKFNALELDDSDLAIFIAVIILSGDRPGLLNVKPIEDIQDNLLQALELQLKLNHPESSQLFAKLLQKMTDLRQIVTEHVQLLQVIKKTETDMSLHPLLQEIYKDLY
Retinoic acid receptor RXR-alpha (Homo sapiens), sequence (P19793 whole entry, looked up): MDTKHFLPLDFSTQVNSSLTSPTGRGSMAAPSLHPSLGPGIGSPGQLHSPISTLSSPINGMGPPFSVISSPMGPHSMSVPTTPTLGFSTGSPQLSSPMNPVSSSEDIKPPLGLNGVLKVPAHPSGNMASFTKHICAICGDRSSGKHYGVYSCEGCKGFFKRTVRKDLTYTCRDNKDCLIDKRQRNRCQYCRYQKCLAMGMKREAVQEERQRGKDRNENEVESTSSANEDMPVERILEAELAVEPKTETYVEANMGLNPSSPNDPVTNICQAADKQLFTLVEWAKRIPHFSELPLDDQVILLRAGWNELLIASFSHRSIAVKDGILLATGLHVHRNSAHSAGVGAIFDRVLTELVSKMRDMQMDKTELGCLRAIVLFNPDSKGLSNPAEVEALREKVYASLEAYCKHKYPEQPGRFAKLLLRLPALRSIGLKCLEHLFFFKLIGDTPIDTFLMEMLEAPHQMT
Peroxisome proliferator-activated receptor alpha (Homo sapiens), sequence (Q07869 whole entry, looked up, the tested form may be a part): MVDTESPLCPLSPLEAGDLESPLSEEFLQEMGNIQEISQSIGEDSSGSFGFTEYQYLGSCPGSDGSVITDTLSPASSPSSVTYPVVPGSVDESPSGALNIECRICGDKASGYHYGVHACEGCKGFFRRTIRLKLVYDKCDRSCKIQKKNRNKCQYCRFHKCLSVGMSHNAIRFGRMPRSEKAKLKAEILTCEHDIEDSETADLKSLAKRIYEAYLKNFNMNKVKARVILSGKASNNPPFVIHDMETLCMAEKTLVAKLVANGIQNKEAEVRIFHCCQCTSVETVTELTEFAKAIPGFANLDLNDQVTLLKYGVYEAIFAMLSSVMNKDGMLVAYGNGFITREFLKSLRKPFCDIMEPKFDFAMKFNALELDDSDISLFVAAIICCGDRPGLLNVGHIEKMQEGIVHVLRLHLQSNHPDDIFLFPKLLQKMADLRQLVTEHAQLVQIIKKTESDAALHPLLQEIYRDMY
Nuclear receptor subfamily 1 group I member 2 (Rattus norvegicus), sequence (Q9R1A7 whole entry, looked up): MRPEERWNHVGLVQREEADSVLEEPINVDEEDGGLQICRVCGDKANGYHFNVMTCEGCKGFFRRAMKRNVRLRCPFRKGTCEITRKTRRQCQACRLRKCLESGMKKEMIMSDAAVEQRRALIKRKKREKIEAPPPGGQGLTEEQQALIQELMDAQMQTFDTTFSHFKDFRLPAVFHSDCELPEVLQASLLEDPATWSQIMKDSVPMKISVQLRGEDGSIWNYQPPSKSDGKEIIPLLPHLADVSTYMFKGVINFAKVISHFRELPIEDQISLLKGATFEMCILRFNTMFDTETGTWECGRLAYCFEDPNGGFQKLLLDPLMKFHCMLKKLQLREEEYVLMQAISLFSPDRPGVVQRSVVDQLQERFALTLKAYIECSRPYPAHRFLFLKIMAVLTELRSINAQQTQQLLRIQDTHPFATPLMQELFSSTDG
DNA dC->dU-editing enzyme APOBEC-3G (Homo sapiens), sequence (Q9HC16 whole entry, looked up): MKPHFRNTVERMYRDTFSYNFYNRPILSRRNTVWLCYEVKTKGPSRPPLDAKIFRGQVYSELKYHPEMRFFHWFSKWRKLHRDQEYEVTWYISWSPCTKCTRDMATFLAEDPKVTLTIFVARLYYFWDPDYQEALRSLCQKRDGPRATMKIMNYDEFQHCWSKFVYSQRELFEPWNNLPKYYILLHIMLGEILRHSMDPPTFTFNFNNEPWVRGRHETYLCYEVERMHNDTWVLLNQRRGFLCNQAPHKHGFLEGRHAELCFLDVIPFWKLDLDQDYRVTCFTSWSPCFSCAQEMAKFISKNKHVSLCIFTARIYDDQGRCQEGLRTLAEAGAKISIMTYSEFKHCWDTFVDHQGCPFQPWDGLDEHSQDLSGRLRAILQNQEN

CNC(=O)CSP(=S)(OC)OC
8.94%: max response [4, 33]
1.61%: max response [14]
1.7%: max response [17]
5.57%: max response [4, 32]
27.9%: max response [8]
inactive: Potency [1] | Potency [2] | Potency [3] | activity change, negative = inhibition [4] 4.16% | Potency [5] | Potency [6] | outcome [7] | Potency [9] | outcome [10] | Potency [11] | outcome [12] | outcome [13] | Potency [15] | outcome [16] | max response [18] -6.5% | activity change % (negative = inhibition) [19] -15.4% and 6.49% | Potency [20] | activation [21] 0.301% and 4.06% | max response [22] -2.63% and -0.399% | outcome [23] | max response [24] -1.41% and -0.459% | max response [25] -6.64% and -7.96% | Potency [26] | max response [27] -3.03% and -0.565% | outcome [28]

C=C1C/C(=C/C)C(=O)O[C@@H]2CCN3CC=C(COC(=O)[C@]1(C)O)[C@@H]23
active: Potency [1] 15.8 µM
10.1%: max response [4, 33]
inactive: Potency [29] | activity change, negative = inhibition [4] 3.16% | outcome [30]
6.54%: max response [4, 32]

C[C@@]12CC(c3ccoc3)OC(=O)C1CC[C@@]1(C)C2C2C=C[C@@]1(O)C(=O)O2 (some centres not stated)
inactive: Potency [2] | Potency [3] | activity change, negative = inhibition [4] 2.16% | Potency [31]
24.2%: max response [4, 32]
26.2%: max response [4, 33]
